This note sets out measurements from PubChem BioAssay.

Activity calls are given as the source filed them.

Assay [1] relates to PRMT1 (protein arginine N-methyltransferase 1). Briefly: small molecules binding arginine methyltransferase PRMT1 – biochemical, small-molecule microarray, 635 nm fluorescence, primary screen (AID 1088).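 Also: binding of Prmt1 protein to compounds spotted on small-molecule microarray slides.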 As to conditions: higher = more signal.
Assay [2] is described as follows: growth effects on S. cerevisiae YJM789 – YJM789 clinical isolate, OD600, 24 h, basal, primary screen (AID 1089).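 Also: growth of clinical yeast isolate S. cerevisiae YJM 789 seeded 1000 cells per well; test concentration not given here.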 Conditions: higher = more signal, called active from +8 up or from −8 down.
The nature of assay [3]: S. pombe growth modifiers, basal conditions – strain 972, OD600, 24 h, no modulator, primary screen (AID 1090).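 Also: basal condition with compound alone and no growth modifier present; test concentration not given here.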 As to conditions: S. pombe 972 growth, higher = more signal, called active from +8 up or from −8 down.
Assay [4] in a line: budding yeast growth modifiers under rapamycin – strain BY4716, OD600, 96 h, primary screen (AID 1091). Also: test concentration not given here. As to conditions: S. cerevisiae BY4716 + rapamycin, higher = more signal, called active from +8 up or from −8 down.
For assay [5], the target named is Torsin-1A-interacting protein 2 (Homo sapiens) (UniProt Q8NFQ8). Briefly: small molecules binding lysate-expressed LULL1 – cell lysate, human LULL1 lysate, 635/667 nm fluorescence, primary screen (AID 1092).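 Also: probe is lysate of COS7 cells overexpressing human LULL1; score merges per-feature 667 nm fluorescence with signal-to-noise.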 Conditions: small-molecule microarray, hLULL1 lysate binding, 635 nm fluorescence; higher = more signal.
Torsin-1A-interacting protein 2 (Homo sapiens), sequence (Q8NFQ8 whole entry, looked up): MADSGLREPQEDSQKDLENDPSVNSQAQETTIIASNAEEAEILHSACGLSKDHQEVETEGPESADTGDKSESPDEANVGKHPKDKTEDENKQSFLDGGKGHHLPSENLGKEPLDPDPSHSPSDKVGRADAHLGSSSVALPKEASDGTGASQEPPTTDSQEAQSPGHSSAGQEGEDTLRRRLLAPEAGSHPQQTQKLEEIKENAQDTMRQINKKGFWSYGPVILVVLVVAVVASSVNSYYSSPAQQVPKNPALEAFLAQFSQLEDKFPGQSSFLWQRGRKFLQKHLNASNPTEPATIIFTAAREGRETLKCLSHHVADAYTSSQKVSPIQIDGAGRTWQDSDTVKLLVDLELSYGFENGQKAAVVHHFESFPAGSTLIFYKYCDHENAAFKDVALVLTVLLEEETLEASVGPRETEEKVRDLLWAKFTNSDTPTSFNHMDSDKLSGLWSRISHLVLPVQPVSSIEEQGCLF
Assay [6] can be described thus: optical density change of DRC41 E. coli – strain DRC41, OD650, 24 h, E. coli filamentation project, primary screen (AID 1093).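 Also: MC1000 strain lacking acrAB efflux and sulA so SOS filamentation is blocked; test concentration not given here.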 As to conditions: E. coli DRC41 growth, higher = more signal, called active from +8 up or from −8 down.
Assay [7] in a line: probe aLefty2 binding to arrayed compounds – biochemical, biotinylated probe, 635/667 nm fluorescence, primary screen (AID 1094).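 Also: score merges spot fluorescence near 667 nm with spot signal-to-noise ratio.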 As to conditions: small-molecule microarray, higher = more signal.
Assay [8] concerns Noggin (protein binding on small-molecule microarray). The assay is described as follows: small molecules binding Noggin protein – biochemical, 635/667 nm fluorescence, primary screen (AID 1095).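 Also: score merges 667 nm feature fluorescence with signal to noise over triplicate slides.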 Conditions: 635 nm fluorescence, higher = more signal.
In assay [9] the target is Neurogenic locus notch homolog protein 3 (Homo sapiens) (UniProt Q9UM47). The assay is described as follows: small molecules binding NOTCH3 protein – biochemical, 635/667 nm fluorescence, primary screen (AID 1096). As to conditions: small-molecule microarray, 635 nm fluorescence, higher = more signal.
Neurogenic locus notch homolog protein 3 (Homo sapiens), sequence (Q9UM47 whole entry, looked up): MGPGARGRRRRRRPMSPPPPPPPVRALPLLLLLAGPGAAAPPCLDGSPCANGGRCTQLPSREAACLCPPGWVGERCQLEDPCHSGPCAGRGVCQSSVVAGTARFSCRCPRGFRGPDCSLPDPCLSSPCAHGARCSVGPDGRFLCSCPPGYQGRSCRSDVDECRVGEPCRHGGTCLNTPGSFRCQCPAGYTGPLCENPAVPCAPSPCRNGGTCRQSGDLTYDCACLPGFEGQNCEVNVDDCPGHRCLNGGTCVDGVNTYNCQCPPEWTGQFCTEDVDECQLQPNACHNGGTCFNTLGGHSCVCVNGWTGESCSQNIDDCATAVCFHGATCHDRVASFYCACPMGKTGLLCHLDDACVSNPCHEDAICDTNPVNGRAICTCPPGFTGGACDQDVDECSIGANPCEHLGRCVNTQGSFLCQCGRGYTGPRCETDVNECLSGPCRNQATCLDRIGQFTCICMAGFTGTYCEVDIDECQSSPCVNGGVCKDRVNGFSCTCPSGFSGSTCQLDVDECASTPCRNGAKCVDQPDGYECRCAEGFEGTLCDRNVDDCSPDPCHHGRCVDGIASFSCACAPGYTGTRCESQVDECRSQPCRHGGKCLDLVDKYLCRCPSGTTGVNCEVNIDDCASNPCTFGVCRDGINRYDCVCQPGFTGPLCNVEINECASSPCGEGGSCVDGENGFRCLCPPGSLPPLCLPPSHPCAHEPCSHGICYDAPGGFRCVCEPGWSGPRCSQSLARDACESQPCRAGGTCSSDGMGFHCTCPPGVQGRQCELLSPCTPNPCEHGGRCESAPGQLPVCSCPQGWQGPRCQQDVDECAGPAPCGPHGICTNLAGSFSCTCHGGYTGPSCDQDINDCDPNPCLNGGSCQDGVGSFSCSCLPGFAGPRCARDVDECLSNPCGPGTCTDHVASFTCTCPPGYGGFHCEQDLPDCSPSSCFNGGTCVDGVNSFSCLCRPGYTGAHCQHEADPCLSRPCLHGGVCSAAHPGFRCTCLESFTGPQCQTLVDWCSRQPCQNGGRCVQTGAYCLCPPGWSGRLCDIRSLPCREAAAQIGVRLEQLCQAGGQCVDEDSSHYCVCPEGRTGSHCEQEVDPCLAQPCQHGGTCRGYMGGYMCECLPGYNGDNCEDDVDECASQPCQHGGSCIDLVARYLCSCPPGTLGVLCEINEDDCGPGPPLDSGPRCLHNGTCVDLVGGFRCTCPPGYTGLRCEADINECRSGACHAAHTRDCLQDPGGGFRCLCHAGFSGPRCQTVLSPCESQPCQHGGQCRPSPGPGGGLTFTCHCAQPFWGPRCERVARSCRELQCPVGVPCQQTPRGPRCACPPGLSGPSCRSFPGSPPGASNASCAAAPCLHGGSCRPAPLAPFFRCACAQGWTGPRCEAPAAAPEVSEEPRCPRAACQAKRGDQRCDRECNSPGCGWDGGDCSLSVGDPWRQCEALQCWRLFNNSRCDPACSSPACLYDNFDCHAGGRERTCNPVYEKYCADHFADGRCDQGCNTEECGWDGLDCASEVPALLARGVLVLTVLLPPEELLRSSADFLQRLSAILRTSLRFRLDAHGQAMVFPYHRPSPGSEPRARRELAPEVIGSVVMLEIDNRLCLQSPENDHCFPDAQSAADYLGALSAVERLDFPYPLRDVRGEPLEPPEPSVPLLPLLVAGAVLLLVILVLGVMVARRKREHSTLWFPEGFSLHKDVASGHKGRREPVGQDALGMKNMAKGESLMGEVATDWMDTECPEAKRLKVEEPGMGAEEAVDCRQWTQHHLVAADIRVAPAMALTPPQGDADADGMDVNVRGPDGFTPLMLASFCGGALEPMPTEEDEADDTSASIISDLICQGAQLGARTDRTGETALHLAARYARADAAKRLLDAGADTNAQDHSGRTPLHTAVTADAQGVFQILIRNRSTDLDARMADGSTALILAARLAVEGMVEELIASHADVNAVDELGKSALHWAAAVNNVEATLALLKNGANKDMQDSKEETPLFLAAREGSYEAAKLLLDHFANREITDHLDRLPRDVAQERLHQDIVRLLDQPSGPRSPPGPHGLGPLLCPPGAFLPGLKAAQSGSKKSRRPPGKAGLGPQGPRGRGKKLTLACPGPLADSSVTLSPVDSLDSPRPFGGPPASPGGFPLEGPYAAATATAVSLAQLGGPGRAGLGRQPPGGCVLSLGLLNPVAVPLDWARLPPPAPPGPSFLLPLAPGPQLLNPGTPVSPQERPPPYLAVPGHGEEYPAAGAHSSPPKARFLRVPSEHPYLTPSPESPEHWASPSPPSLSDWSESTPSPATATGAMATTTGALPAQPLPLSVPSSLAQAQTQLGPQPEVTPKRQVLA
A short description of assay [10]: probe aEGFR binding to arrayed compounds – biochemical, biotinylated probe, 635/667 nm fluorescence, primary screen (AID 1097).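 Also: probe is a biotinylated anti-EGFR antibody binding compounds printed on slides; score combines fluorescence near 667 nm and signal to noise of each spot.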 Conditions: small-molecule microarray, higher = more signal.
Assay [11] relates to Plasmodium falciparum Sir2 (PF13_0152, Sir2A). The assay is described as follows: Plasmodium falciparum Sir2A binding compounds – biochemical, small-molecule microarray, 635 nm fluorescence, primary screen (AID 1098).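 Also: score merges spot fluorescence intensity with its signal-to-noise ratio.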 As to conditions: fluorescence 635 nm, higher = more signal.
A short description of assay [12]: probe aDKK1 binding to arrayed compounds – biochemical, biotinylated probe, 635/667 nm fluorescence, primary screen (AID 1099).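 Also: score merges 667nm spot fluorescence with signal to noise across triplicate slides; reference of the scale not given here.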 As to conditions: small-molecule microarray, higher = more signal.
Assay [13] in a line: probe aCHRDL2 binding to arrayed compounds – biochemical, biotinylated probe, 635/667 nm fluorescence, primary screen (AID 1100). Conditions: small-molecule microarray, higher = more signal.
Assay [14] can be described thus: change in splice reporter luminescence, either direction, cell-based, HEK293, spliceosome inhibition project, primary screen (AID 1101).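 Also: HEK293 cells carrying a splicing-competent luciferase reporter gene; test concentration not given here.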 As to conditions: HEK293 splicing luciferase reporter, 24 h, higher = more signal, called active from +8 up or from −8 down.
Assay [15] concerns the target Fibroblast growth factor 10 (Homo sapiens) (UniProt O15520). Briefly: compounds binding fibroblast growth factor 10 – biochemical, small-molecule microarray, 635 nm fluorescence, primary screen (AID 1102). As to conditions: FGF10 binding, fluorescence 635 nm, higher = more signal.
The test system of assay [16] is glycogen synthase kinase-3 (GSK3A per assay name; protocol says GSK3B). Briefly: compounds binding glycogen synthase kinase-3 – biochemical, small-molecule microarray, 635 nm fluorescence, GSK3A, primary screen (AID 1103). Also: the record names both GSK3A and GSK3B. Conditions: fluorescence 635 nm, higher = more signal.
Assay [17] has as its target Epidermal growth factor receptor (Homo sapiens) (UniProt P00533). The assay is described as follows: compounds binding epidermal growth factor receptor – biochemical, small-molecule microarray, 635 nm fluorescence, primary screen (AID 1104).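 Also: score merges 667 nm emission intensity with spot signal to noise over triplicate slides.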 As to conditions: EGFR binding, higher = more signal.
Assay [18] addresses Follistatin-related protein 3 (Homo sapiens) (UniProt O95633). Briefly: compounds binding follistatin-related protein 3 – biochemical, small-molecule microarray, 635 nm fluorescence, primary screen (AID 1105).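 Also: score merges emission near 667 nm and signal to noise per printed spot across three slides.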 Conditions: FSTL3 binding, higher = more signal.
Assay [19] has as its target Dickkopf-related protein 1 (Homo sapiens) (UniProt O94907). The assay is described as follows: small molecules binding DKK1 protein – biochemical, small-molecule microarray, 635 nm fluorescence scan, primary screen (AID 1106).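 Also: score merges emission near 667 nm with signal to noise over three replicate slides.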 As to conditions: higher = more signal.
For assay [20], the system named is Inhibin beta A chain (activin A). The assay is described as follows: small molecules binding activin A – biochemical, small-molecule microarray, 635 nm fluorescence scan, primary screen (AID 1107).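 Also: mouse activin A protein probed at 4.33 µg/mL on printed slides; score merges bound-protein fluorescence near 667 nm with spot signal-to-noise.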 As to conditions: INHBA, higher = more signal.

Dickkopf-related protein 1 (Homo sapiens), sequence (O94907 whole entry, looked up): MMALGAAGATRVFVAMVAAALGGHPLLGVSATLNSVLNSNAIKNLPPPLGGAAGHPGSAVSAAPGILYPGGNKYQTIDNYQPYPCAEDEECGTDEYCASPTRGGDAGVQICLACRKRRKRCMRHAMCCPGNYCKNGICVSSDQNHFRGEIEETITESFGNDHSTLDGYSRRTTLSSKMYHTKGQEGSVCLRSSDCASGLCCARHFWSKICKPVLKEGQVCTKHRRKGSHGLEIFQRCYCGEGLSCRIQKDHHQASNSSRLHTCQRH
Follistatin-related protein 3 (Homo sapiens), sequence (O95633 whole entry, looked up): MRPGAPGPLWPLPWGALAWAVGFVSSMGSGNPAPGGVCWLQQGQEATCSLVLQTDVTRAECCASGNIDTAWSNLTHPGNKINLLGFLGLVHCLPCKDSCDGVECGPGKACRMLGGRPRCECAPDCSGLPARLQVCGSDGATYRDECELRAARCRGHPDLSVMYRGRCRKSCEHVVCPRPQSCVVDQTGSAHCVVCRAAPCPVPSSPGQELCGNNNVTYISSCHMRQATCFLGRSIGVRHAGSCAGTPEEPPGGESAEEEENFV
Fibroblast growth factor 10 (Homo sapiens), sequence (O15520 whole entry, looked up): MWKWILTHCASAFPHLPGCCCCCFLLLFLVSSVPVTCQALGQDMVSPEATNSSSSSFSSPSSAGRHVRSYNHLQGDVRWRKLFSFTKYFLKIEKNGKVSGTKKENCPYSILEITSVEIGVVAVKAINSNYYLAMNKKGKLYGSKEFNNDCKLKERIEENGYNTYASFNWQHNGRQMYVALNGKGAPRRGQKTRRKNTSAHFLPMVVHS
Epidermal growth factor receptor (Homo sapiens), sequence (P00533 whole entry, looked up): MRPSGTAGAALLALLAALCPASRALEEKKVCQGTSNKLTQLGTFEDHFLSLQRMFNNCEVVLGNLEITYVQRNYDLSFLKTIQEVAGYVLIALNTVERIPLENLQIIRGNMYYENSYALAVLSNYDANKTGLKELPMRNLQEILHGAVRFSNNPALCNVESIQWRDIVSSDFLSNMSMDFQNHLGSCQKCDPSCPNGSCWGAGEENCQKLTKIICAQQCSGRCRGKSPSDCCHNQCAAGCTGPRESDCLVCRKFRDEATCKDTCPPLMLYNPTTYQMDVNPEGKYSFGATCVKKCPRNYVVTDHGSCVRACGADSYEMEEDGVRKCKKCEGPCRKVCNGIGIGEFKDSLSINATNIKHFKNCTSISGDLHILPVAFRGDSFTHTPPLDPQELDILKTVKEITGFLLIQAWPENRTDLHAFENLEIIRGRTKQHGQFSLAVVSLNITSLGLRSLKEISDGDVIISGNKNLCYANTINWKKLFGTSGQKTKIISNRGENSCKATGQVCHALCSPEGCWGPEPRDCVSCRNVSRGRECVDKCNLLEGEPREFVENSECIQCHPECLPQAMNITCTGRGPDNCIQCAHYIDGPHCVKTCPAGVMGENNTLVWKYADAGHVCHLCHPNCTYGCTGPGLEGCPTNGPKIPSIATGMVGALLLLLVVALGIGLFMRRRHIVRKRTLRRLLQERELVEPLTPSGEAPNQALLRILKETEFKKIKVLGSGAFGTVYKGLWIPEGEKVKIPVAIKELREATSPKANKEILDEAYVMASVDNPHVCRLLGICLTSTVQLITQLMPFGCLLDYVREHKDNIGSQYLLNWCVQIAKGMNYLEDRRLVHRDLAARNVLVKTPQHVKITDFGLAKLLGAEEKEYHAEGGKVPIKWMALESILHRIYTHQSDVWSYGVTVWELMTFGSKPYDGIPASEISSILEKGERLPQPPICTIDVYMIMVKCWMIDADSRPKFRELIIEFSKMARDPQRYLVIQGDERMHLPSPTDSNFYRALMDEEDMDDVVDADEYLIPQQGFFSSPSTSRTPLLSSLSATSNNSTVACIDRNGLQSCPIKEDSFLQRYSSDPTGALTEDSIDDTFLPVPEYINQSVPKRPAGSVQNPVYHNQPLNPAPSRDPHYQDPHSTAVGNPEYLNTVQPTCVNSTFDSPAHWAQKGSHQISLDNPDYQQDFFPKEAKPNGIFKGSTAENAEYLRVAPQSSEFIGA

With `CN(C)C(=O)[C@@]1(Cc2ccccc2N=[N+]=[N-])N=C(c2ccc(OCCCO)cc2)O[C@H]1c1ccccc1CN=[N+]=[N-]`, the composite z-score was 1.56 in [1]; 3.57 in assay [5]; 0.839 in assay [7]; 1.35 in assay [8]; 1.06 in assay [9]; 0.355 in assay [10]. The composite z-score in assay [11] is 1.68; in [12], 1.22; in assay [13], 1.3; in [15] it was 0.689; in assay [16] it was 1.21; in assay [17] it was 0.0256. For the same molecule, the values for the composite z-score in assay [18], in assay [19] and in [20] were 0.482, 0.4 and 0.676, respectively. The z-score in [2] is -1.92 (inactive); in assay [3], -1.62 (inactive); in [4], 1.62 (inactive); in assay [6], 0.859 (inactive); in [14] it was -0.636 (inactive).
For the molecule `CO[C@H]1O[C@H](CO)[C@@H](OC(=O)Nc2ccccc2)[C@H](OC(=O)Nc2ccc3c(c2)OCO3)[C@@H]1OC(=O)Nc1ccc2c(c1)OCO2`, the composite z-score was 1.53 in assay [1]; 2.62 in assay [5]; -0.0591 in assay [7]; -0.0087 in [8]; 0.845 in assay [9]; -0.117 in assay [10]. The composite z-score is 1.51 in [11]; 0.355 in [12]; 0.749 in [13]; 0.183 in [15]; 1.19 in assay [16]; -0.374 in [17]. The composite z-score in assay [18] turned out to be 0.558; in assay [19], 0.355; in [20], 0.794. Moreover, the z-score was 0.058 (inactive) in assay [2]; -0.1 (inactive) in [3]; 3.14 (inactive) in [4]; 1.67 (inactive) in assay [6]; -0.368 (inactive) in assay [14].
On to `Cc1cc(C)c(C(O)C2C=CC3C(=O)N(C)C(=O)C3N2N2CCCCC2)c(C)c1` (stereo not given), for which the composite z-score amounted to 1.54 in assay [1]; 2.99 in assay [5]; 0.433 in assay [7]; 0.521 in assay [8]; 1.06 in assay [9]; 0.301 in assay [10]. The composite z-score in assay [11] worked out at 1.38; in assay [12], 0.261; in [13], 1.2; in assay [15] it was 1.07; in assay [16] it was 1.31; in assay [17], 0.641. Further, the composite z-score was determined as 1.35 in [18], 0.384 in assay [19] and 1.36 in assay [20]. Also, the z-score was -0.133 (inactive) in assay [2]; 1.08 (inactive) in [3]; -0.376 (inactive) in assay [4]; -0.587 (inactive) in assay [6]; 1.91 (inactive) in assay [14].
`C[C@@H]1CC[C@H]2C(=O)N3CCC[C@H]3C(=O)N2[C@H]1c1ccc(Br)cc1`: the composite z-score in [1] was -0.455; in [5], 0.178; in assay [7], -0.207; in [8] it was 0.49; in assay [9], -0.383; in assay [10] it was -0.166. Besides, the composite z-score in assay [11] was 0.654; in [12], -0.178; in [13], -0.439; in [15], 0.125; in assay [16], 0.267; in assay [17], 0.0436. In addition, the values for the composite z-score in assay [18], in assay [19] and in assay [20] were 0.0529, 0.526 and 0.38, respectively. For the same molecule, the z-score in [2] was 0.233 (inactive); in assay [3] it was -0.228 (inactive); in [4], -0.0146 (inactive); in assay [6], 0.784 (inactive); in [14] it was -0.931 (inactive).
With `COCCOC(=O)N1C(=O)[C@@]2(c3cc(C#CCCO)ccc31)[C@H](c1ccc(OCCO)cc1)N1[C@H](c3ccccc3)[C@H](c3ccccc3)OC(=O)[C@H]1[C@@H]2C(=O)NC[C@H](O)c1ccccc1`, the composite z-score in assay [1] is 1.54; in assay [5], 2.54; in assay [7], -0.116; in [8] it was 1.6; in assay [9], 1.07; in assay [10], -0.0286. For the same molecule, the composite z-score was 1.3 in assay [11]; 0.0564 in [12]; -0.0641 in [13]; 1.31 in assay [15]; 1 in [16]; 0.776 in [17]. Besides, the values for the composite z-score in assay [18], in assay [19] and in assay [20] were 1.41, 0.923 and 0.701, respectively. Moreover, the z-score was 1.99 (inactive) in assay [2]; 1.98 (inactive) in assay [3]; 5.45 (inactive) in assay [4]; 1.3 (inactive) in [6]; -0.6 (inactive) in assay [14].
